# Only some compounds are listed: those with a hit (about 3.9% of all), similar ones and a draw of the others.
# BH1578 lux ind = inducers of Vibrio cholerae quorum light production without autoinducers, primary screen, BH1578 luxS cqsA deficient, single point | V. cholerae BH1578 lux reporter, luminescence, 6 h | activation, % at 18.7 µM | 350,000 compounds, 0.16% hits; in the data active = activation mostly above about 9.7%, no sharp cut-off; inconclusive = no clear call, values can overlap the other calls; inactive = mostly below about 3.7%
# BoNT-A LC inh2 = BoNT/A light chain protease inhibitors, primary screen, biochemical, flow cytometry, MLPCN library; Botulinum neurotoxin type A light chain protease (Clostridium botulinum A str. ATCC 3502); multiplex microsphere protease substrate cleavage; inhibition, % at 10 µM; 360,000 compounds, 0.17% hits; AID 588499, 2011; also: plate controls were buffer without enzyme for full effect and enzyme alone for no effect
# BoNT F protease = BoNT/F light chain protease inhibitors, primary screen, biochemical, flow cytometry, MLPCN library. Botulinum neurotoxin type F light chain protease (Clostridium botulinum). Multiplex microsphere protease cleavage assay. inhibition, % at 10 µM. 360,000 compounds, 0.22% hits. AID 588497, 2011; in the data active = inhibition above about 35%, passing the limit was not always enough; inconclusive = no clear call, values can overlap the other calls; also: plate controls were buffer without enzyme for full effect and enzyme alone for no effect
# MazF activator = activators of E. coli MazEF toxin-antitoxin RNase, primary screen, biochemical, fluorescence, uHTS. Endoribonuclease toxin MazF (Escherichia coli (strain K12)), P0AE70. FAM/BHQ RNA-DNA oligo cleavage fluorescence, 5 h. activation, % at 20 µM. 350,000 compounds, 0.32% hits. AID 504720, 2011; in the data active = activation above about 50%
# Bead autofluor = counter-screen for toxin protease inhibitors: compound fluorescence; compound autofluorescence counterscreen, microsphere flow cytometry; active compounds read high; 360,000 compounds, 3.1% hits; fluorescence intensity (concentration not given with the values); in the data active = fluorescence intensity above about 16000; inconclusive = no clear call, values can overlap the other calls
# Anthrax LF inh2 = Bacillus anthracis LF protease inhibitors, primary screen, biochemical, multiplex microsphere, MLPCN library; Lethal factor (Bacillus anthracis), P15917; inhibition, % at 10 µM; multiplex microsphere protease cleavage assay; 360,000 compounds, 0.12% hits; AID 588501, 2011; also: plate controls were buffer without enzyme for full effect and enzyme alone for no effect
# Target sequence (P15917 whole entry, looked up): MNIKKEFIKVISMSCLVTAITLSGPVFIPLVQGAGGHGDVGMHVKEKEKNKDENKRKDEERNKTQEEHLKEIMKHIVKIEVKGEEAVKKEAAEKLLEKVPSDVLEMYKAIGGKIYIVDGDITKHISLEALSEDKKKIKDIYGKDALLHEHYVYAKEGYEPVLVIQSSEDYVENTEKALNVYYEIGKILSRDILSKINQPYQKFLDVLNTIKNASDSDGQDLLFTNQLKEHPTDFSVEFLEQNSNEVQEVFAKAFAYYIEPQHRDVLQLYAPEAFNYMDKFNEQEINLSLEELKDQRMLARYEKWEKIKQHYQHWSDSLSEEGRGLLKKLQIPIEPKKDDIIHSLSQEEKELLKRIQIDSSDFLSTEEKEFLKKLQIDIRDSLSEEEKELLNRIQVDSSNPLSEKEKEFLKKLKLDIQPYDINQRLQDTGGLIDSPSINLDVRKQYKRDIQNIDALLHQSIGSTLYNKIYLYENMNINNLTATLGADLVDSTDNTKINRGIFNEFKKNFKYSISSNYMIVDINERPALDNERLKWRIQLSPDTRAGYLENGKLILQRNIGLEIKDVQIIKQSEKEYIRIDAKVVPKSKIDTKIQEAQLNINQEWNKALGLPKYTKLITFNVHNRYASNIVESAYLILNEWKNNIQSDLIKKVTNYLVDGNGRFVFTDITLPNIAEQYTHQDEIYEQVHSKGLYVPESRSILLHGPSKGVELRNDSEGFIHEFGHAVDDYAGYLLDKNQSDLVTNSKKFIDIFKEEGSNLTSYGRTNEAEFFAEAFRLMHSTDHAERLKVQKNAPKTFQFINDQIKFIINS
# * hit, by the source's call; i = inactive; ? = inconclusive; · = no result given. Rule as the data show it, unless noted: active = inhibition above about 30%; inconclusive = no clear call, values can overlap the other calls; inactive = below that.
SMILES,BH1578 lux ind,BoNT-A LC inh2,BoNT F protease,MazF activator,Bead autofluor,Anthrax LF inh2
COCCNc1cc(C)nc2cc(-c3ccc(C)cc3)nn12,0,0,-2,-6,5635,-1
O=C(COC(=O)c1n[nH]c2ccccc12)NC(=O)NC12CC3CC(CC(C3)C1)C2,i,?,2,-13,19573*,-2
CCOC(=O)N1CCN(c2c(F)cc3[nH]c(=S)[nH]c3c2Br)CC1,0,1,5,10,9342,-1
CCOC(=O)C1CCCN(C(=O)Cc2c(C(=O)O)[nH]c3ccccc23)C1 (centres undefined),i,0,1,4,23230*,0
S=c1nc(-c2ccccc2)[nH]n1-c1ccccc1,5,-5,-6,-13,25268*,-3
COC(=O)c1c[nH]c2c1-c1cc(C(=O)OCc3ccccc3)n(S(=O)(=O)c3ccc(C)cc3)c1C(=O)C2=O,-6,0,-5,75*,3455,0
CCNc1nc(Oc2ccc(=O)n(-c3ccccc3)n2)nc(N2CCOCC2)n1,i,0,4,4,2893,-3
CCCCNc1oc(-c2cccs2)nc1S(=O)(=O)c1ccccc1,0,4,5,-1,22130*,0
Cc1ccc2c(c1C)NC(=O)C2(O)CC(=O)c1ccc2c(c1)OCO2 (centres undefined),-2,?,0,-9,16395*,-3
CC1(C(=O)N2CCN(c3ccccc3)CC2)CC1(Cl)Cl (centres undefined),i,-1,-9,17,4150,-1
COc1cc(OC)c(-c2noc(C(=O)OC(C)(C)C)c2C(=O)OC(C)(C)C)c(OC)c1,i,0,1,2,2417,1
CCn1c(SCC(=O)N2CCCC2)nnc1-c1ccco1,-1,2,4,-14,5507,-3
CCOC(=O)c1cc2c(C)n(-c3ccc(N(C)C)cc3)c(C)c2cc(C(=O)OCC)c1=O,i,?,6,7,18745*,1
O=C(Nc1ccc(N2CCOCC2)c(Cl)c1)c1ccc(-n2cnnc2)cc1Cl,i,-1,0,4,6160,-4
CC1(C)CC(=O)C=C(NCc2ccc(C(=O)O)cc2)C1,0,-1,-9,-5,?,-6
Cc1cc(/C=N/n2cnnc2)c(C)n1-c1ccc(C(=O)O)cc1,-5,-2,-2,4,23182*,-2
COC(=O)C1C2C=CC3(CN(Cc4ccco4)C(=O)C13)O2 (centres undefined),-9,0,-8,12,5953,0
Cc1cc(C)cc(NC(=S)N=Nc2c(O)n(C)c3ccc(S(=O)(=O)N4CCOCC4)cc23)c1,i,37*,4,4,1933,15
CCCC(=O)Nc1ccccc1NC(=O)C1CCCCC1,i,1,2,5,23241*,2
CCn1ncc(C2=NOC(C(=O)NCC(C)C)C2)c1C (centres undefined),-3,-1,1,9,4388,-3
COc1ccc(S(=O)(=O)NCCC(=O)NCc2ccccc2)cc1,0,3,1,2,21763*,-4
CC(C)CCn1c(O)c(N=Nc2ccccn2)c2ccccc21,-1,-2,-10,-17,10943,-2
CC(=O)c1cc(NC(=O)c2ccc(C)cc2)c(=O)oc1/C=C/N(C)C,-4,0,-9,-75,4103,-5
CCOC(=O)Cc1csc(NC(=O)c2c(-c3ccccc3)noc2C)n1,-1,0,0,-1,10311,0
CCOC(=O)[C@]12CCCC=C1N(Cc1cccc3ccccc13)C(=O)[C@H](CC(=O)N1CCCC1)C2,·,-2,-18,·,4908,-13
SMILES,BH1578 lux ind,BoNT-A LC inh2,BoNT F protease,MazF activator,Bead autofluor,Anthrax LF inh2
COC(=O)C(Nc1ccccc1Cl)(c1cc(C)c(O)c(C)c1)C(F)(F)F (centres undefined),i,0,1,5,2918,-3
Cc1ccc(C(=O)Nc2ccc(Br)cc2)cc1S(=O)(=O)Nc1ccccn1,-1,0,-5,125*,8887,-1
COc1ccc(N(CC(=O)Nc2cccc(SC)c2)S(C)(=O)=O)cc1Cl,·,-1,6,1,3280,-1
O=C(CSc1nc2ccccc2c(=O)n1Cc1ccco1)NCc1ccco1,i,0,-4,8,8565,-2
COc1cccc(NC(=O)CCC2CCN(C(=O)C(OC)c3ccccc3)CC2)c1 (centres undefined),3,0,0,2,3505,-2
O=C(Nc1ccccc1C(=O)NC1CC1)c1ccccc1F,1,2,0,1,8458,10
O=C(c1cnn2ccccc12)N1CCCc2ccccc21,0,0,-1,4,4083,0
C/C(=C\C(=O)Nc1nccs1)c1ccccc1,3,?,-6,4,17209*,-4
COc1cccc(NC(=O)c2oc3ccccc3c2NC(=O)C2CC2)c1,i,?,-5,1,24287*,-2
C=CCNC(=O)c1ccc(N(Cc2ccc(Cl)cc2)S(C)(=O)=O)cc1,0,1,39*,7,3005,10
Cc1ccc(-c2cc(C(=O)Nc3c(C)n(C)n(-c4ccccc4)c3=O)[nH]n2)c(O)c1,i,?,0,6,22384*,-2
O=C(CNCCC1=CCCCC1)Nc1ccccc1N1CCCCC1,i,-3,-11,-7,17116*,-8
COc1ccc(OC)c(NC(=O)c2cc(S(=O)(=O)N(C)C)ccc2N2CCCC2)c1,1,-3,-1,7,6993,1
O=C(NC(=S)NCCN1CCOCC1)c1ccc(Cl)cc1,0,6,54*,5,2220,1
CN1CCNC(=O)C1CC(=O)O (centres undefined),-1,?,0,2,22031*,1
Cc1cc(Cl)cc(Br)c1OCCCN1C(=O)NC(C)(C)C1=O,-2,4,7,-6,20662*,1
COc1cccc(NC(=O)c2cnsn2)c1,i,-2,-2,5,17160*,-4
COc1cc2cc(C)c(Br)c(OC)c2cc1OC,·,0,-7,1,2946,-12
CC1CCc2nc3ccccc3c(C(=O)OCC(=O)NC3CCS(=O)(=O)C3)c2C1 (centres undefined),-1,0,0,-8,3873,-2
Cc1ccc(N2CC(C(=O)Oc3cccc(N4C(=O)CCC4=O)c3)CC2=O)cc1 (centres undefined),0,-2,-4,6,21129*,-3
COC(=O)c1c(C)oc2c1cc(NS(=O)(=O)c1ccc(C(=O)O)cc1)c1ccccc12,0,0,1,6,5876,-10
CNCC(=O)N1CCN(c2ncc(C(F)(F)F)cc2Cl)CC1,0,0,-4,-107,3255,4

# High-throughput results from PubChem BioAssay.
